# Assay results taken from paper PMC7862700, “An all-to-all approach to the identification of sequence-specific readers for epigenetic DNA modifications on cytosine”.
# Assays:
# Experiment in all cases: DAPPL (digital affinity profiling via proximity ligation, sequencing); 10 mM Tris-HCl pH 7.5, 50 mM NaCl, 1 mM DTT, 4% glycerol, room temperature, 30 min; GST-TFs on glutathione beads, 16-mer random dsDNA library, 0.1% formaldehyde crosslink after washing; high values mean tight binding
# FLI1 = target: T1, FLI1 (Homo sapiens, UniProt Q01543 1-452); details: protein: recombinant; tags: N-terminal GST; dsDNA, one strand shown
# T1 sequence: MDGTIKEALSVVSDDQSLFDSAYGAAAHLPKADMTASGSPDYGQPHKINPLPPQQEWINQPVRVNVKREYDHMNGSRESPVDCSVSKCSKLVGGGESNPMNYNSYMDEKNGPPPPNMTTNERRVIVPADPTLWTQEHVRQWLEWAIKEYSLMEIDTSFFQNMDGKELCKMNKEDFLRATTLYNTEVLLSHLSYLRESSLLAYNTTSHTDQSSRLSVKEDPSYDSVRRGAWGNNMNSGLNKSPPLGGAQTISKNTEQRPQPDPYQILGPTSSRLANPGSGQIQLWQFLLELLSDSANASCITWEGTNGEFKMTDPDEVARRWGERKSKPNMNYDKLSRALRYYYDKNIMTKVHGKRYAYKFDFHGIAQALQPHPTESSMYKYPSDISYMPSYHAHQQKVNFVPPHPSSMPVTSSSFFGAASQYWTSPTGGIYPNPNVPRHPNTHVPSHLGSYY
# How it was run: (§1)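 After expression in yeast as GST fusions, human transcription factors were bound to glutathione beads, DNA-barcoded and mixed with a tag-only sample. The pools were incubated with 200 nmole of a 16-mer random double-stranded DNA library in Tris/NaCl/DTT/glycerol buffer (30 min, room temperature), washed and crosslinked with 0.1% formaldehyde. Proximity ligation with BsaI/T4 ligase ran for 1 h at 37 °C, before PCR amplification and sequencing on an Illumina NextSeq500. Binding signal is a hexamer's read frequency for a factor divided by its frequency for the tag-only sample.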
# ELK1 = target: T2, ELK1 (Homo sapiens, UniProt P19419 1-428); details: protein: recombinant; tags: N-terminal GST; dsDNA, one strand shown
# T2 sequence: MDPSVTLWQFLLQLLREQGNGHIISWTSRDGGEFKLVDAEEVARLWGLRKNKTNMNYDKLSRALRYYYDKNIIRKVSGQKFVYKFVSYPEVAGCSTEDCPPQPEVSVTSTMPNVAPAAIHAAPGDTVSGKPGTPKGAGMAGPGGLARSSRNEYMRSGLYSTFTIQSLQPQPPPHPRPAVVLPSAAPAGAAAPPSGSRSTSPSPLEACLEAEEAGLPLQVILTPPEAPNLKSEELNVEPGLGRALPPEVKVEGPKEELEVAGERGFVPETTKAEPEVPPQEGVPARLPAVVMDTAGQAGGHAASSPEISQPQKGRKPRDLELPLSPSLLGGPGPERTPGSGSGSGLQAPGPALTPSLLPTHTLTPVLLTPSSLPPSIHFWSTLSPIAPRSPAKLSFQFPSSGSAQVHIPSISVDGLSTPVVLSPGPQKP
# How it was run: as §1
# GABPA = target: T3, GABPA (Homo sapiens, UniProt Q06546 1-454); details: protein: recombinant; tags: N-terminal GST; dsDNA, one strand shown
# T3 sequence: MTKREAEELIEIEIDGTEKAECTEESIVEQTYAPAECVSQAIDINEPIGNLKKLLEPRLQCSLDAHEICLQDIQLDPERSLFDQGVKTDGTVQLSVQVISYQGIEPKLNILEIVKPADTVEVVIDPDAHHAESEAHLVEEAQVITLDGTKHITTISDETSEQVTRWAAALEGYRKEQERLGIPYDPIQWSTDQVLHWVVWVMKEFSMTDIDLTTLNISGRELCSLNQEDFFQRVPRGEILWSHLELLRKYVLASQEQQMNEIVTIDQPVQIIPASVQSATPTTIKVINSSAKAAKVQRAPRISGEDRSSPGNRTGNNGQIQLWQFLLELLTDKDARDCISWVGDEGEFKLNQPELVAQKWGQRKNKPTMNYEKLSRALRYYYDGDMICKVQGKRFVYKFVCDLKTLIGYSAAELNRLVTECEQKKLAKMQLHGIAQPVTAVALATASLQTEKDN
# How it was run: as §1
# ERG = target: T4, ERG (Homo sapiens, UniProt P11308 1-479); details: protein: recombinant; tags: N-terminal GST; dsDNA, one strand shown
# T4 sequence: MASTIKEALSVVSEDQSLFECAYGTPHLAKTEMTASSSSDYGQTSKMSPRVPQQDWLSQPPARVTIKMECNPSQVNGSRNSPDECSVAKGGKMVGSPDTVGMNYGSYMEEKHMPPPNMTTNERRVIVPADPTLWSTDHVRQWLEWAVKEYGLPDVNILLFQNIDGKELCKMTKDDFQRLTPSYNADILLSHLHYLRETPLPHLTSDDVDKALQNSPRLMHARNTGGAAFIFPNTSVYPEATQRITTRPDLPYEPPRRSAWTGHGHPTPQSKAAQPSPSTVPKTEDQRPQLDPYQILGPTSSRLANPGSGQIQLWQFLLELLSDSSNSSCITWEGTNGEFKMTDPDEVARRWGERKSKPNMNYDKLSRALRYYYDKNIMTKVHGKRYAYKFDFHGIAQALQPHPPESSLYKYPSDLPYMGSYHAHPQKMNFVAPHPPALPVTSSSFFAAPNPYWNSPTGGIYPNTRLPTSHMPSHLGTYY
# How it was run: as §1
# ELF1 = ELF1 (Homo sapiens, UniProt P32519 1-619); details: protein: recombinant; tags: N-terminal GST; dsDNA, one strand shown
# How it was run: as §1
# EHF = target: T5, EHF (Homo sapiens, UniProt Q9NZC4 1-300); details: protein: recombinant; tags: N-terminal GST; dsDNA, one strand shown
# T5 sequence: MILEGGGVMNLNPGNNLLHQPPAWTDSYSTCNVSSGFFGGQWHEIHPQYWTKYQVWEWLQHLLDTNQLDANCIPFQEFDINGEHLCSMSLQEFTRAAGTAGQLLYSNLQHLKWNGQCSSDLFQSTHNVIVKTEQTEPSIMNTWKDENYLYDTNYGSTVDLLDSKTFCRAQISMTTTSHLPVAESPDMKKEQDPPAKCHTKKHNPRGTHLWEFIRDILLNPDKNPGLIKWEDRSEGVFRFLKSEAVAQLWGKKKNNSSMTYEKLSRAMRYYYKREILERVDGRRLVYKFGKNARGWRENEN
# How it was run: as §1
# SPI1 = SPI1 (Homo sapiens, UniProt P17947 1-270); details: protein: recombinant; tags: N-terminal GST; dsDNA, one strand shown
# How it was run: as §1
# SPIB = SPIB (Homo sapiens, UniProt Q01892 1-262); details: protein: recombinant; tags: N-terminal GST; dsDNA, one strand shown
# How it was run: as §1
# ELK3 = target: T6, ELK3 (Homo sapiens, UniProt P41970 1-407); details: protein: recombinant; tags: N-terminal GST; dsDNA, one strand shown
# T6 sequence: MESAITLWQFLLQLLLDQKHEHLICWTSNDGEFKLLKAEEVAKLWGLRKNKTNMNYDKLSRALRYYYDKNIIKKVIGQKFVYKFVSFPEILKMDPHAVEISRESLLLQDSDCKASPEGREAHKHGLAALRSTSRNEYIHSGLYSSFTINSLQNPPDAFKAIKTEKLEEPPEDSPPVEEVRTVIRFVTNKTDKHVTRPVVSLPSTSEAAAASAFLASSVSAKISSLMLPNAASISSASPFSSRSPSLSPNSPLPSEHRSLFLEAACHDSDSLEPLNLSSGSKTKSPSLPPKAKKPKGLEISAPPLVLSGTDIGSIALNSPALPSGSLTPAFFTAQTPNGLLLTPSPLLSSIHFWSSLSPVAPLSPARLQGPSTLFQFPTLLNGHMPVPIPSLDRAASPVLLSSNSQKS
# How it was run: as §1
# FEV = target: T7, FEV (Homo sapiens, UniProt Q99581 1-238); details: protein: recombinant; tags: N-terminal GST; dsDNA, one strand shown
# T7 sequence: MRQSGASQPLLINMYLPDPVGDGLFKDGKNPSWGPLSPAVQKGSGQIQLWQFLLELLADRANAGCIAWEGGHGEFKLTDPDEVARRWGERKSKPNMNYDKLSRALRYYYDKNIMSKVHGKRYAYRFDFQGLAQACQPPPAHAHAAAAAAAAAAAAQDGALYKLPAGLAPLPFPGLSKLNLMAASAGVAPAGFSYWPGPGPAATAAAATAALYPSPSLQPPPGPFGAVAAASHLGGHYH
# How it was run: as §1
# ETV5 = ETV5 (Homo sapiens, UniProt P41161 1-510); details: protein: recombinant; tags: N-terminal GST; dsDNA, one strand shown
# How it was run: as §1
# HSF1 = HSF1 (Homo sapiens, UniProt Q00613 1-529); details: protein: recombinant; tags: N-terminal GST; chain copies: 3; dsDNA, one strand shown
# How it was run: as §1
# SPIC = target: T8, SPIC (Homo sapiens, UniProt Q8N5J4 1-248); details: protein: recombinant; tags: N-terminal GST; dsDNA, one strand shown
# T8 sequence: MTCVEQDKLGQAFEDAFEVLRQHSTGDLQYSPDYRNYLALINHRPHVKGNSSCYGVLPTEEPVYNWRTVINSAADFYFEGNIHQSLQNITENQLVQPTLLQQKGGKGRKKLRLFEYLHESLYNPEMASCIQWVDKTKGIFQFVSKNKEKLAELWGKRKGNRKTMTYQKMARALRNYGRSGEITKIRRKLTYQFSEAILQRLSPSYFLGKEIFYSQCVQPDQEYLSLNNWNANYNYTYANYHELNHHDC
# How it was run: as §1
# ELF4 = ELF4 (Homo sapiens, UniProt Q99607 1-663); details: protein: recombinant; tags: N-terminal GST; dsDNA, one strand shown
# How it was run: as §1
# ELK4 = target: T9, ELK4 (Homo sapiens, UniProt P28324-2 1-405); details: protein: recombinant; tags: N-terminal GST; dsDNA, one strand shown
# T9 sequence: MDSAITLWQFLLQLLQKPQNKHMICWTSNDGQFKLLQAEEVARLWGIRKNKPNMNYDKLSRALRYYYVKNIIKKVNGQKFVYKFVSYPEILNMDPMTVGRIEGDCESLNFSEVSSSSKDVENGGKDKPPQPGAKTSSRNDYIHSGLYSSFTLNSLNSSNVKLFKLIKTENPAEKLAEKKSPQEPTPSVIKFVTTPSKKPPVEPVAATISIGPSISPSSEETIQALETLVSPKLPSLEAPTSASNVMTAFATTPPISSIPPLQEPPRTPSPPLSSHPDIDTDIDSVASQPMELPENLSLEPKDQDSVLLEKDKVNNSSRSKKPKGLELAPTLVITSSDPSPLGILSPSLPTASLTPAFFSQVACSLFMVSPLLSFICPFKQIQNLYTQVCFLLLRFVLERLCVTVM
# How it was run: as §1
# ETV2 = target: T10, ETV2 (Homo sapiens, UniProt O00321 1-342); details: protein: recombinant; tags: N-terminal GST; dsDNA, one strand shown
# T10 sequence: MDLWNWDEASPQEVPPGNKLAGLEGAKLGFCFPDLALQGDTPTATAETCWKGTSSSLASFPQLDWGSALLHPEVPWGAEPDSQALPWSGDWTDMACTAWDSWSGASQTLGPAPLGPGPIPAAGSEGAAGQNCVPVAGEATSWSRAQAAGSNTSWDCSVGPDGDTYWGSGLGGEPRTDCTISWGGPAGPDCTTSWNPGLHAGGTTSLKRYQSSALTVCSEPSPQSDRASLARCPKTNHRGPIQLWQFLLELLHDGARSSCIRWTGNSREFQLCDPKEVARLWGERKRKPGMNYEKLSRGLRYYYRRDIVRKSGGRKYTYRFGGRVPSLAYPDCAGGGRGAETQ
# How it was run: as §1
# ELF3 = target: T11, ELF3 (Homo sapiens, UniProt P78545 1-371); details: protein: recombinant; tags: N-terminal GST; dsDNA, one strand shown
# T11 sequence: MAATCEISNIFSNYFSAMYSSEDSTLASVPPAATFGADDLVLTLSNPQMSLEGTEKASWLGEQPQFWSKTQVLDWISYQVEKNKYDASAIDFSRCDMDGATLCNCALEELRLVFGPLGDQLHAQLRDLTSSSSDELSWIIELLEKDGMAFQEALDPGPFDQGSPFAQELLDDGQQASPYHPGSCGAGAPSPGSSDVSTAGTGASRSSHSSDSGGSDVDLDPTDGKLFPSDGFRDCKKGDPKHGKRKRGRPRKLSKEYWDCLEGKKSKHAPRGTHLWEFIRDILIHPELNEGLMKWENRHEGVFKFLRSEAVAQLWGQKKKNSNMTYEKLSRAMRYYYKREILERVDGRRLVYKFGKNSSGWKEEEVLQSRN
# How it was run: as §1
# CRX = CRX (Homo sapiens, UniProt O43186 1-299); details: protein: recombinant; tags: N-terminal GST; dsDNA, one strand shown
# How it was run: as §1
# ETV1 = ETV1 (Homo sapiens, UniProt P50549 1-477); details: protein: recombinant; tags: N-terminal GST; dsDNA, one strand shown
# How it was run: as §1
# Chain of ETV1 (P50549 whole entry): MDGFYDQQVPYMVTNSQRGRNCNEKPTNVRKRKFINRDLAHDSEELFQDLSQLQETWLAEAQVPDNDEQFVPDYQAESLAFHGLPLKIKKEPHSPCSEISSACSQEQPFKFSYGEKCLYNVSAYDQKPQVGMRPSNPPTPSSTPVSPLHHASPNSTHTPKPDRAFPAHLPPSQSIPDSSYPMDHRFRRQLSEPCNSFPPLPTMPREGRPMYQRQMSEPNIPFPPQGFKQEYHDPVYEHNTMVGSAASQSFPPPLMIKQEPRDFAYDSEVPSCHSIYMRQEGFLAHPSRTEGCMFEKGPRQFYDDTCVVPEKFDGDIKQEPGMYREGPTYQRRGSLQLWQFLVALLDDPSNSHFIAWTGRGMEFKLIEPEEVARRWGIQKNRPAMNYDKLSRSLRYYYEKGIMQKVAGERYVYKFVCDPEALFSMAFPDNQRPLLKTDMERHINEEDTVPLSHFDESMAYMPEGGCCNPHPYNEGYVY
# Chain of SPIB (Q01892 whole entry): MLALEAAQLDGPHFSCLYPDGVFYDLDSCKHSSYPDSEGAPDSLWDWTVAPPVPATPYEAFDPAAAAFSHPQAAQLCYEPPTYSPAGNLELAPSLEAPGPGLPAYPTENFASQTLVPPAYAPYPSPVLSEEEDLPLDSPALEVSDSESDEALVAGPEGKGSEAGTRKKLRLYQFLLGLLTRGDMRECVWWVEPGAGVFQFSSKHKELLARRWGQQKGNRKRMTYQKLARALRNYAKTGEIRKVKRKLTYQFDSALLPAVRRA
# Chain of CRX (O43186 whole entry): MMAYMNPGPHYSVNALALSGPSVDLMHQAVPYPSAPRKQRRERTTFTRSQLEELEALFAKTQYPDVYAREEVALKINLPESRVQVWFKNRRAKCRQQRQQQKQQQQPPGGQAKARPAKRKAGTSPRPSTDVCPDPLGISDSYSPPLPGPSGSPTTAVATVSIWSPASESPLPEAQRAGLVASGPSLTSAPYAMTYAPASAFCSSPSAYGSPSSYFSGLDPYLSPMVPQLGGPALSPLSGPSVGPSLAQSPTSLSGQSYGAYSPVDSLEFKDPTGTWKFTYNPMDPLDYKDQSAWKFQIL
# Chain of ETV5 (P41161 whole entry): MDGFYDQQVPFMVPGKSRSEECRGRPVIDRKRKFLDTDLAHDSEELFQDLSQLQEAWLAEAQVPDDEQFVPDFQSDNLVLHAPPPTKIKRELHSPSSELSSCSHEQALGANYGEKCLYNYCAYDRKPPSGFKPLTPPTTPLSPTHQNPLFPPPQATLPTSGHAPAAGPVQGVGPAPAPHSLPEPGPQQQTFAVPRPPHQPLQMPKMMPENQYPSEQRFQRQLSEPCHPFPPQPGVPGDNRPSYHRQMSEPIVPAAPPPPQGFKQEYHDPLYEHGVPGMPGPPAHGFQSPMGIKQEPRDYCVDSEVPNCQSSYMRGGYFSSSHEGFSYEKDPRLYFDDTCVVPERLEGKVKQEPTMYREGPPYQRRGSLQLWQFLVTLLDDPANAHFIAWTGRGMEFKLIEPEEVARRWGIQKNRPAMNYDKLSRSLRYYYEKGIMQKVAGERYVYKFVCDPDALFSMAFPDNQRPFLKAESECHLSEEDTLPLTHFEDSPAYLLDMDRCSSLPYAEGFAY
# Chain of ELF4 (Q99607 whole entry): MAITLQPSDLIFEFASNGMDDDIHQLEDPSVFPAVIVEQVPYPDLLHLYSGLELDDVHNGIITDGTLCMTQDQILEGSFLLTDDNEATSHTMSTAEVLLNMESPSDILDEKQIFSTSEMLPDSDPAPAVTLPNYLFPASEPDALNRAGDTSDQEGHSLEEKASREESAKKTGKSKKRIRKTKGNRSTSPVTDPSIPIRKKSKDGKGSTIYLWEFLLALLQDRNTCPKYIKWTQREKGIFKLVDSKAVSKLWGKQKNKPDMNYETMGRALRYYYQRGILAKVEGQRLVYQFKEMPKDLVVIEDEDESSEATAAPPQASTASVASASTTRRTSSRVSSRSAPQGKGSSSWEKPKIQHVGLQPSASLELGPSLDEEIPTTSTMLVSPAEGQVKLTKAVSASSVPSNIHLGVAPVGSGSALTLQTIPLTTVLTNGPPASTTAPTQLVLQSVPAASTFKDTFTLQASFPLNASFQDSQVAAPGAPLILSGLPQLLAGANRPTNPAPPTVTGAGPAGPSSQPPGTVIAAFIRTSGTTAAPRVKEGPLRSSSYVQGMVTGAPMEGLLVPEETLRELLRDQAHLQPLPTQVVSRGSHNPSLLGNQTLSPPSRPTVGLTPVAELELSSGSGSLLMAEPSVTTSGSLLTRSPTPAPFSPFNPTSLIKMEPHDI
# Chain of HSF1 (Q00613 whole entry): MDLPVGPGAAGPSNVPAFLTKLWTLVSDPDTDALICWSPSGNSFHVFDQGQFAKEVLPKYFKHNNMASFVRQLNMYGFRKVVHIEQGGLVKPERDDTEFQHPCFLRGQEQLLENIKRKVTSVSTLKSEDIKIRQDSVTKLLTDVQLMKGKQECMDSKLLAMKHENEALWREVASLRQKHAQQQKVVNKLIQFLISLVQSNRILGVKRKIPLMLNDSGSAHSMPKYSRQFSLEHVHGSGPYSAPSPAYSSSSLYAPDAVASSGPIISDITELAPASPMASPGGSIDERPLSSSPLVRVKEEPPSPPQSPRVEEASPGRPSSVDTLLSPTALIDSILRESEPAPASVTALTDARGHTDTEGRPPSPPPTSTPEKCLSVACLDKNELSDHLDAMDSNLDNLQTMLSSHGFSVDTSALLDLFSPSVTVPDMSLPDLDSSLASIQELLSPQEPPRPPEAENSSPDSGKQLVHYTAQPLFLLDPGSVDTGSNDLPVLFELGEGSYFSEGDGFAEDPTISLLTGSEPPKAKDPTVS
# Chain of ELF1 (P32519 whole entry): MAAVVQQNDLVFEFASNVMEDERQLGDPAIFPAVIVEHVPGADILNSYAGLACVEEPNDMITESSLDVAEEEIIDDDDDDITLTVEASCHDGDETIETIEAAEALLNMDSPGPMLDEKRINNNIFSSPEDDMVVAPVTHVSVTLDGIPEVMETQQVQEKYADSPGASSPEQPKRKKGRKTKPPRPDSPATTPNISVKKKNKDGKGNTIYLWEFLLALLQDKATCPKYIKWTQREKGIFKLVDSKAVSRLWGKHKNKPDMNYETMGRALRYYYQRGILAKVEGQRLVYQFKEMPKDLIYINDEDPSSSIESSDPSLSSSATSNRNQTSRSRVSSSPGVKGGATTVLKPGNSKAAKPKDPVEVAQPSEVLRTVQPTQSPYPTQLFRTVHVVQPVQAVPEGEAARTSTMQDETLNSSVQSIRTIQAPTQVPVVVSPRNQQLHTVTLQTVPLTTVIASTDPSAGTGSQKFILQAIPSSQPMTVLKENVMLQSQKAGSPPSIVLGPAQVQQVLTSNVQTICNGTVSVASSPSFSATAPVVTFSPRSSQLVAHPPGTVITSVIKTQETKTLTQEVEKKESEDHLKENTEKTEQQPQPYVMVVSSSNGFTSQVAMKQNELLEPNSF
sequence,measurement,setting,value
AGCCCT,binding signal,FLI1,"1.03 fold enrichment (6-mer frequency, TF over GST control)"
same,binding signal,ELK1,"1.14 fold enrichment (6-mer frequency, TF over GST control)"
same,binding signal,GABPA,"1.11 fold enrichment (6-mer frequency, TF over GST control)"
same,binding signal,ERG,"1.09 fold enrichment (6-mer frequency, TF over GST control)"
same,binding signal,ELF1,"1.07 fold enrichment (6-mer frequency, TF over GST control)"
same,binding signal,EHF,"1.18 fold enrichment (6-mer frequency, TF over GST control)"
same,binding signal,SPI1,"1.09 fold enrichment (6-mer frequency, TF over GST control)"
same,binding signal,SPIB,"1.14 fold enrichment (6-mer frequency, TF over GST control)"
same,binding signal,ELK3,"1.07 fold enrichment (6-mer frequency, TF over GST control)"
same,binding signal,FEV,"1.14 fold enrichment (6-mer frequency, TF over GST control)"
same,binding signal,ETV5,"1.08 fold enrichment (6-mer frequency, TF over GST control)"
same,binding signal,HSF1,"1.09 fold enrichment (6-mer frequency, TF over GST control)"
same,binding signal,SPIC,"1.25 fold enrichment (6-mer frequency, TF over GST control)"
same,binding signal,ELF4,"1.06 fold enrichment (6-mer frequency, TF over GST control)"
same,binding signal,ELK4,"1.14 fold enrichment (6-mer frequency, TF over GST control)"
same,binding signal,ETV2,"1.18 fold enrichment (6-mer frequency, TF over GST control)"
same,binding signal,ELF3,"1.1 fold enrichment (6-mer frequency, TF over GST control)"
same,binding signal,CRX,"1.25 fold enrichment (6-mer frequency, TF over GST control)"
same,binding signal,ETV1,"1.05 fold enrichment (6-mer frequency, TF over GST control)"
